# About 2,000 (36%) of roughly 5,500 compounds were called active. About 18% were inconclusive and are not listed. This is one part of the list. Unmarked numbers belong to inactive results. No stated cut-off is given here; in the data, active means normalized growth mostly below about 0.91 (no sharp cut-off); inconclusive means no clear call, values can overlap the other calls; inactive means mostly above about 0.92.
# Test: chemical genetic growth profiling, strain panel (AID 1159580);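 further: tested at 20 µM; growth read once vehicle control cultures reached saturation at 30 °C; 1 = growth at the plate median or of vehicle wells; lower values mean less growth of the strain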
# Details: S. cerevisiae deletion strains, growth OD
# [1] = locus YAR019C, strain CDC15, hits give low values
# [2] = locus YBL105C, strain PKC1, hits give low values
# [3] = locus YBR135W, strain CKS1, hits give low values
# [4] = locus YBR136W, strain MEC1, hits give low values
# [5] = locus YBR160W, strain CDC28, hits give low values
# [6] = locus YDL017W, strain CDC7, hits give low values
# [7] = locus YDL028C, strain MPS1, hits give low values
# [8] = locus YDL101C, strain DUN1, hits give low values
# [9] = locus YDL108W, strain KIN28, hits give low values
# [10] = locus YDL132W, strain cdc53, hits give low values
# [11] = locus YDL214C, strain PRR2, hits give low values
# [12] = locus YDR052C, strain DBF4, hits give low values
# [13] = locus YDR054C, strain cdc34, hits give low values
# [14] = locus YDR226W, strain ADK1, hits give low values
# [15] = locus YDR477W, strain SNF1, hits give low values
# [16] = locus YER123W, strain YCK3, hits give low values
# [17] = locus YER133W, strain GLC7, hits give low values
# [18] = locus YFL009W, strain cdc4, hits give low values
# [19] = locus YFL029C, strain CAK1, hits give low values
# [20] = locus YFR003C, strain YPI1, hits give low values
# [21] = locus YFR019W, strain FAB1, hits give low values
# [22] = locus YFR028C, strain CDC14, hits give low values
# [23] = locus YGR040W, strain KSS1, hits give low values
# [24] = locus YGR052W, strain FMP48, hits give low values
# [25] = locus YGR092W, strain DBF2, hits give low values
# [26] = locus YHR030C, strain SLT2, hits give low values
# [27] = locus YHR079C, strain IRE1, hits give low values
# [28] = locus YHR082C, strain KSP1, hits give low values
# [29] = locus YHR205W, strain SCH9, hits give low values
# [30] = locus YIL147C, strain SLN1, hits give low values
# [31] = locus YJL095W, strain BCK1, hits give low values
# [32] = locus YJL128C, strain PBS2, hits give low values
# [33] = locus YJL157C, strain FAR1, hits give low values
# [34] = locus YJR016C, strain ILV3, hits give low values
# [35] = locus YJR066W, strain TOR1 (second series), hits give low values
# [36] = locus YJR066W, strain TOR1, hits give low values
# [37] = locus YKL048C, strain ELM1, hits give low values
# [38] = locus YKL067W, strain YNK1, hits give low values
# [39] = locus YKL101W, strain HSL1, hits give low values
# [40] = locus YKL193C, strain SDS22, hits give low values
# [41] = locus YKL203C, strain TOR2, hits give low values
# [42] = locus YLR113W, strain HOG1, hits give low values
# [43] = locus YLR133W, strain CKI1, hits give low values
# [44] = locus YLR403W, strain SFP1, hits give low values
# [45] = locus YML070W, strain DAK1, hits give low values
# [46] = locus YMR001C, strain CDC5, hits give low values
# [47] = locus YMR205C, strain PFK2 (second series), hits give low values
# [48] = locus YMR277W, strain FCP1, hits give low values
# [49] = locus YNL006W, strain LST8, hits give low values
# [50] = locus YNL020C, strain ARK1, hits give low values
# [51] = locus YNL161W, strain CBK1, hits give low values
# [52] = locus YNL183C, strain NPR1, hits give low values
# [53] = locus YNL207W, strain RIO2, hits give low values
# [54] = locus YNL222W, strain SSU72, hits give low values
# [55] = locus YNL307C, strain MCK1 (second series), hits give low values
# [56] = locus YOL078W, strain AVO1, hits give low values
# [57] = locus YOL136C, strain PFK27, hits give low values
# [58] = locus YOR061W, strain CKA2, hits give low values
# [59] = locus YOR119C, strain RIO1, hits give low values
# [60] = locus YOR231W, strain MKK1, hits give low values
# [61] = locus YOR329C, strain SCD5, hits give low values
# [62] = locus YPL031C, strain PHO85, hits give low values
# [63] = locus YPL153C, strain RAD53, hits give low values
# [64] = locus YPL204W, strain HRR25, hits give low values
# [65] = locus YPL209C, strain IPL1, hits give low values
# [66] = locus YPL256C, strain CLN2, hits give low values
# [67] = locus YPR025C, strain CCL1, hits give low values
# [68] = locus YPR106W, strain ISR1, hits give low values
# [69] = locus YPR111W, strain DBF20, hits give low values
# [70] = strain NNK1, hits give low values
# [71] = strain TSCII, hits give low values
compound,measurement,setting,value
CCNC(=O)[C@H]1O[C@@H](n2cnc3c(N)ncnc32)C(O)[C@H]1O (stereo partly drawn),normalized growth,"locus YAL013W, strain DEP1, hits give low values",1
same,normalized growth,"locus YAL040C, strain CLN3, hits give low values",1.02
same,normalized growth,"locus YCL061C, strain MRC1 (second series), hits give low values",1
same,normalized growth,"locus YDR150W, strain NUM1, hits give low values",1
same,normalized growth,"locus YDR363W, strain ESC2, hits give low values",1.03
same,normalized growth,"locus YER002W, strain NOP16, hits give low values",1.01
same,normalized growth,"locus YJR075W, strain HOC1, hits give low values",1
same,normalized growth,"locus YNL175C, strain NOP13, hits give low values",1
same,normalized growth,"locus YNL197C, strain WHI3, hits give low values",1.01
same,normalized growth,"locus YNL224C, strain SQS1, hits give low values",0.992
same,normalized growth,"locus YOR083W, strain WHI5 (second series), hits give low values",1.04
Cc1ccc(NS(=O)(=O)c2ccc(-c3csc(C)n3)s2)c(C)c1,normalized growth,[1],0.977
same,normalized growth,[2],0.984
same,normalized growth,[3],0.979
same,normalized growth,[4],0.981
same,normalized growth,[5],0.983
same,normalized growth,[6],0.984
same,normalized growth,[7],0.98
same,normalized growth,[8],0.993
same,normalized growth,[9],0.972
same,normalized growth,[10],0.989
same,normalized growth,[11],0.904
same,normalized growth,[12],0.986
same,normalized growth,[13],0.975
same,normalized growth,[14],0.986
same,normalized growth,[15],0.885
same,normalized growth,[16],0.888
same,normalized growth,[17],0.883
same,normalized growth,[18],0.976
same,normalized growth,[19],0.979
same,normalized growth,[20],0.98
same,normalized growth,[21],0.934
same,normalized growth,[22],0.981
same,normalized growth,[23],0.895
same,normalized growth,[24],0.928
same,normalized growth,[25],0.913
same,normalized growth,[26],0.647 (active)
same,normalized growth,[27],0.883
same,normalized growth,[28],0.976
same,normalized growth,[29],0.977
same,normalized growth,[30],0.982
same,normalized growth,[31],0.859
same,normalized growth,[32],0.943
same,normalized growth,[33],0.931
same,normalized growth,[34],0.983
same,normalized growth,[35],0.826
same,normalized growth,[36],0.936
same,normalized growth,[37],0.957
same,normalized growth,[38],0.898
same,normalized growth,[39],0.894
same,normalized growth,[40],0.985
same,normalized growth,[41],0.92
same,normalized growth,[42],0.676 (active)
same,normalized growth,[43],0.902
same,normalized growth,[44],0.912
same,normalized growth,[45],0.856
same,normalized growth,[46],0.977
same,normalized growth,[47],0.915
same,normalized growth,[48],0.98
same,normalized growth,[49],0.978
same,normalized growth,[50],0.898
same,normalized growth,[51],0.982
same,normalized growth,[52],0.893
same,normalized growth,[53],0.975
same,normalized growth,[54],0.986
same,normalized growth,[55],0.887
same,normalized growth,[56],0.983
same,normalized growth,[57],0.915
same,normalized growth,[58],0.84
same,normalized growth,[59],0.93
same,normalized growth,[60],0.806
same,normalized growth,[61],0.98
same,normalized growth,[62],0.892
same,normalized growth,[63],0.937
same,normalized growth,[64],0.881
same,normalized growth,[65],0.982
same,normalized growth,[66],0.715 (active)
same,normalized growth,[67],0.981
same,normalized growth,[68],0.988
same,normalized growth,[69],0.962
same,normalized growth,[70],0.974
same,normalized growth,[71],0.975
Cc1nc(-c2ccc(S(=O)(=O)Nc3ccc(Br)cc3Cl)s2)cs1,normalized growth,[1],0.936
same,normalized growth,[2],0.946
same,normalized growth,[3],0.953
same,normalized growth,[4],0.942
same,normalized growth,[5],0.959
same,normalized growth,[6],0.942
same,normalized growth,[7],0.957
same,normalized growth,[8],0.956
same,normalized growth,[9],0.961
same,normalized growth,[10],0.951
same,normalized growth,[11],0.888
same,normalized growth,[12],0.941
same,normalized growth,[13],0.928
same,normalized growth,[14],0.943
same,normalized growth,[15],0.858
same,normalized growth,[16],0.904
same,normalized growth,[17],0.867
same,normalized growth,[18],0.957
same,normalized growth,[19],0.953
same,normalized growth,[20],0.949
same,normalized growth,[21],0.923
same,normalized growth,[22],0.952
same,normalized growth,[23],0.868
same,normalized growth,[24],0.866
same,normalized growth,[25],0.877
same,normalized growth,[26],0.575 (active)
same,normalized growth,[27],0.778
same,normalized growth,[28],0.943
same,normalized growth,[29],0.944
same,normalized growth,[30],0.957
same,normalized growth,[31],0.84
same,normalized growth,[32],0.89
same,normalized growth,[33],0.893
same,normalized growth,[34],0.94
same,normalized growth,[35],0.882
same,normalized growth,[36],0.93
same,normalized growth,[37],0.919
same,normalized growth,[38],0.883
same,normalized growth,[39],0.864
same,normalized growth,[40],0.942
same,normalized growth,[41],0.893
same,normalized growth,[42],0.635 (active)
same,normalized growth,[43],0.888
same,normalized growth,[44],0.863
same,normalized growth,[45],0.856
same,normalized growth,[46],0.946
same,normalized growth,[47],0.907
same,normalized growth,[48],0.94
same,normalized growth,[49],0.937
same,normalized growth,[50],0.884
same,normalized growth,[51],0.946
same,normalized growth,[52],0.901
same,normalized growth,[53],0.925
same,normalized growth,[54],0.952
same,normalized growth,[55],0.891
same,normalized growth,[56],0.952
same,normalized growth,[57],0.852
same,normalized growth,[58],0.859
same,normalized growth,[59],0.938
same,normalized growth,[60],0.79
same,normalized growth,[61],0.946
same,normalized growth,[62],0.862
same,normalized growth,[63],0.893
same,normalized growth,[64],0.846
same,normalized growth,[65],0.942
same,normalized growth,[66],0.672 (active)
same,normalized growth,[67],0.953
same,normalized growth,[68],0.943
same,normalized growth,[69],0.926
same,normalized growth,[70],0.926
same,normalized growth,[71],0.937
